This is part of a sample that, as a whole, favours compounds with a hit. Of some 83,000 tested, about 20% had one in any assay.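 Negative percent growth values reflect cell death: -40 means 40% of the cells present at the start died, and -100 means all died.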 Unmarked numbers belong to inactive results. Active and inactive are the calls of the source. Rule for the calls: active = growth percent below 10; inactive = the rest.
Test system: MOLT-4 leukemia
Experiment: NCI-60 one-dose screen, 48 h (100 = growth as untreated, 0 = no growth, -100 = all killed)
Settings: 10 µM unless noted

SMILES	growth
O=C1Nc2ccccc2/C1=N/N=C/c1c[nH]c2ccccc12	71.8%
Cc1nc2ccc(C(=O)NCc3cc(C(=O)O)c(C)o3)cc2nc1C	106%
Cc1ccc(S(=O)(=O)NN/C(N)=N\S(=O)(=O)c2cc(C)c(Cl)cc2SCc2ccccc2)cc1	61.3%
COc1ccc(-c2nnc(SCC(=O)NC3=NN=C(c4ccccc4)CS3)o2)cc1	83.9%
Cn1ncc2c(Nc3ccc(Br)cc3)nc(Nc3ccc(Br)cc3)nc21	26.7%
Cc1cn(C2CCCCC2)c(=O)[nH]c1=O	96.6%
Cl.Fc1c[c-]c(-c2ccccn2)c(F)c1.[Pt].c1ccc(P(c2ccccc2)C([PH+](c2ccccc2)c2ccccc2)[PH+](c2ccccc2)c2ccccc2)cc1	13.2%
N=C(N)c1ccc(-c2ccc(-c3ccc(Cl)c(Cl)c3)o2)cc1	-31% (active)
Cc1cc(=O)c2cc3nc(-c4cccnc4)oc3c(Br)c2o1	89.7%
C=C1C(=O)O[C@H]2[C@H]1CC/C(COC(=O)/C=C/C(=O)NCc1ccc(Cn3c(=O)sn(-c4ccccc4)c3=O)cc1)=C\CC[C@@]1(C)O[C@@H]21	-27.7% (active)
Cc1ccc(/C=C(\C#N)n2nnc3cc(Cl)c(Cl)cc32)cc1	9.51% (active)
N=C(N)c1ccc(-c2ccc(-c3ccc(Cl)c(Cl)c3)o2)nc1	9.85% (active)
COc1ccccc1C(=O)NC(=S)Nc1ccc(-c2nc3ccccc3[nH]2)cc1	91.9%
N#C/C(=C\c1ccc2c(c1)OCO2)n1nnc2ccccc21	16.4%
O=C(NC(=S)Nc1ccc(-c2nc3ccccc3[nH]2)cc1)c1ccc2ccccc2c1	59%
COc1cc2c(c(OC)c1OC)C(=O)/C(=C/c1cc(C)c(O)c(C)c1)S2	33.9%
COc1ccc(-c2cc(-c3ccc(Nc4nc(Nc5ccccc5)nc(Nc5ccc(Cl)cc5)n4)cc3)nc(N)c2C#N)cc1	2.08% (active)
Cc1c(Cl)cccc1NS(=O)(=O)c1ccccc1	102%
CCn1c(Sc2nnc(NC(C)=O)s2)nc2c1c(=O)n(C)c(=O)n2C	113%

SMILES	growth
NS(=O)(=O)c1cn(-c2ncnc3nc[nH]c23)ccc1=O	99.5%
CN1C(=O)CCC(N2C(=O)c3cccc(NCCOCCOCCNC(=O)c4cc5c(o4)C(=O)c4ccccc4C5=O)c3C2=O)C1=O (configuration not stated)	11.1%
COc1ccc(Nc2ncc(Br)c(NCCCNC(=O)C3CCC3)n2)cc1	12.1%
COc1ccccc1NC(=O)Nc1ccc(-c2nc3ccccc3o2)cc1	75.1%
N#C/C=C(\c1ccc([N+](=O)[O-])cc1)n1nnc2cc(Cl)c(Cl)cc21	22.4%
O=C(c1ccccc1)c1ccc(N2C(=O)C3C4c5ccccc5C(/C=C/C(=O)c5ccccn5)(c5ccccc54)C3C2=O)cc1 (configuration not stated)	16%
Cc1cc(-c2ccc(N(C)C)cc2)c2sc(=O)[nH]c2n1	63.2%
N#Cc1c(NC(=O)c2ccccc2I)sc2c1CCCC2	34.9%
C[C@@H]1CC[C@@H]2[C@@H]1[C@H](OC(=O)/C=C/c1ccccc1)[C@]1(CCCOCCOCCOCCOC(=O)CCCC[C@@H]3SC[C@@H]4NC(=O)N[C@@H]43)C[C@@H](OC(=O)CO)[C@@]2(C)O1	97.9%
CCn1c(Sc2nnc(NC(=O)CCN3CCCC3)s2)nc2c1c(=O)n(C)c(=O)n2C	108%
Cl.Fc1c[c-]c(-c2ccccn2)c(F)c1.[Pt].c1ccc([PH+](C[PH+](c2ccccc2)c2ccccc2)c2ccccc2)cc1	-38.9% (active)
CCCCCCCC/C=C/CCCCCCCC1=NCC[N+]1(CCO)CCO	41.7%
CCOC(=O)N1CCc2c(sc3c2C(=O)N[C@H](c2ccc(OC)cc2)N3)C1	99.7%
CCOc1ccc(-c2nc3ccc(-c4nc5ccc(N6CCN(C)CC6)cc5[nH]4)cc3[nH]2)cc1OCC	9.04% (active)
O=C(NCCN1CCC(O)CC1)c1cc2c(o1)C(=O)c1ccccc1C2=O	-4.13% (active)
Cl.Fc1c[c-]c(-c2ccccn2)c(F)c1.[Pt].c1ccc([PH+](c2ccccc2)c2ccccc2[PH+](c2ccccc2)c2ccccc2)cc1	-28.3% (active)
O=C(NCCOCCOCCOCCNC(=O)c1cc2c(o1)C(=O)c1ccccc1C2=O)NC12CC3CC(CC(C3)C1)C2	12.1%
COc1ccc(/C=C(\C#N)n2nnc3ccccc32)cc1	18.7%
